# Assay outcomes: PubChem BioAssay, Broad Institute
# SIRT5 inh: sirtuin-5 (human) deacylase inhibition; 1.1% of 330,000 active; inhibition, % at 15 µM; Purified SirT5, succinyl-peptide AMC, trypsin-coupled fluorescence; Q9NXA8; in the data active = inhibition above about 15%
# ERAP1 inh: ERAP1 (human) enzyme inhibition | Q9NZ08 | recombinant ERAP1, Leu-AMC fluorescence, 60 min | inhibition, % at 10.7 µM | 0.15% of 340,000 active;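 active = mean replicate inhibition of at least 30%, or all replicates individually reaching that 30% level; inactive = mean below 30% and not every replicate reaching it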;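 note: 0% = neutral control wells and 100% = L-leucinethiol positive control wells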
# FGF22 binding: binders of recombinant human FGF22 by thermal shift; activity (Tm shift, normalised), % at 9.99 µM; 1.5% of 340,000 active; AID 651658; SYPRO orange fluorescence; percent of sucrose octasulfate shift, DMSO zero;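 active = mean Tm shift, scaled 0 neutral to 100 positive control, at about 1.3% or above, every replicate too, limit read from the data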
# Casp6 inh: blocks human caspase-6 cleavage activity | purified caspase-6, Z-VEID-R110 cleavage fluorescence | AID 686996 | P55212 | 0.53% of 350,000 active | inhibition, % at 12.5 µM;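 active = mean inhibition across replicates at least about 35%, with every replicate also reaching that limit, limit read from the data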;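 note: 0% = median of neutral control wells and 100% = no fluorescence left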
# Target sequence (P55212 24-179 limits assumed): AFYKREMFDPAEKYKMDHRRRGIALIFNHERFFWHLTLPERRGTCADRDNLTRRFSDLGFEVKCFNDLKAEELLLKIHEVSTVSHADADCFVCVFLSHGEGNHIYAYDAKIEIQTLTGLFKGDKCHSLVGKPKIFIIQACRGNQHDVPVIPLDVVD
# Target sequence (P55212 194-293 limits assumed): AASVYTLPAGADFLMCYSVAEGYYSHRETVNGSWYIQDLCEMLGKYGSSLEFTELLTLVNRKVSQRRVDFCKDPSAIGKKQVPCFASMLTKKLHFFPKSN
# INS-1E GSIS act: GLuc luminescence reporter in INS-1E cells, primary screen for activators of glucose-dependent secretion of insulin; INS-1E GLuc reporter insulin secretion, 2-3 h; activation, % at 16.6 µM; 0.61% of 370,000 active;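 active = lowest replicate activation of at least 40%, so every replicate reaches that level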;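 note: 0% = median of neutral control wells and 100% = median of IBMX positive control wells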
# * hit, by the source's call; nt = no result shown; ! = a repeat was not active. Hits are enriched below; roughly 3.3% of the tested compounds scored in any of these assays.
SMILES,SIRT5 inh,ERAP1 inh,FGF22 binding,Casp6 inh,INS-1E GSIS act
COCCNc1nc(NCc2ccc(C(C)C)cc2)c2sccc2n1,nt,-1,23*,-1,nt
CCOc1ccc(NC(=O)c2ccc3c(SCC(=O)O)c4c(nc3c2)CCCC4)cc1,-1,-1,0,3,-9
CN(C)S(=O)(=O)c1cccc(C(=O)Nc2ccc(S(=O)(=O)N3CCCC3)cc2)c1,-7,1,44*,-3,-10
CCCN(C)C[C@H]1OCCCC[C@H](C)Oc2ccc(NC(=O)CCC(F)(F)F)cc2C(=O)N([C@H](C)CO)C[C@@H]1C,7,2,-1,-2,-5
COc1ccc(C2=NOC(C(=O)NC(C)(C)C)C2)cc1 (stereo unspecified),nt,nt,nt,nt,-5
O=C(C1CCCC1)N1C[C@@H]2N[C@H](C1)C2c1ccc(-c2ccccc2F)cc1 (stereo partly specified),25*!,1,nt,2,-5
C[C@@H](O)C#Cc1ccc([C@H]2[C@H]3CN(CC4CC4)CCCCN3[C@H]2CO)cc1,2,-3,0,2,8
Cc1c(/C=N/NC(=O)c2cccnc2)cc(C#N)n1C,-1,4,43*,-4,3
Cc1ccc(S(=O)(=O)Nc2ccc3c(c2)C(=O)N([C@@H](C)CO)C[C@H](C)[C@H](CN(C)C(=O)Nc2ccccc2)OCCCC[C@H](C)O3)cc1,3,1,0,-4,-12
O=C(O)c1cccc(-n2cccc2/C=C2\NC(=O)N(Cc3ccc(F)cc3)C2=O)c1,16*,0,0,72*,-12
CC(C(=O)Nc1ccc(O)cc1C(=O)O)N1C(=O)/C(=C\c2cccs2)SC1=S (stereo unspecified),8,5,0,46*,11
CCCCCCN1C[C@H](O)[C@@H](n2cc(COC(=O)c3ccccc3)nn2)C[C@@H]1c1ccc(Cl)cc1,15*,2,0,-4,2
COc1ccc(C(=O)NC(=S)NNC(=O)c2ccc(NC(C)=O)cc2)cc1Br,2,4,43*,1,5
CC(C)CC#Cc1ccc([C@@H]2[C@H](CO)N3C(=O)CN(C(=O)NC4CCCC4)C[C@@H]23)cc1,-2,0,nt,1,9
Cc1ccc([C@H]2C[C@H](O)[C@@H](n3cc(COC(=O)c4ccccc4)nn3)CN2C(=O)c2cccs2)cc1,17*,0,0,-1,-3
COc1ccc(CNC(=O)C2(C)Cc3ccccc3C(=O)O2)cc1 (stereo unspecified),1,-4,44*,-3,4
CCc1nc(N)nc(N)c1-c1ccc(Cl)c(N=[N+]=[N-])c1,-4,2,0,0,50*
CCCC(=O)Nc1ccc2c(c1)C(=O)N(C)[C@@H]1CC[C@H](CC(=O)NCCc3ccncc3)O[C@@H]1CO2,-4,0,0,2,2
COC(=O)C[C@@H]1CC[C@@H]2[C@H](COc3ccc(NC(=O)C4CCOCC4)cc3C(=O)N2C)O1,0,-4,0,-2,-3
Cc1cc2ccccn2c1C(=O)c1cc([N+](=O)[O-])cc([N+](=O)[O-])c1,-5,-2,0,2,-3
NC1=C(Cl)C(=O)c2ccc(S(N)(=O)=O)cc2C1=O,2,4,0,100*,-3
CC1CN(S(=O)(=O)c2ccc(C(=O)Nc3nncs3)cc2)CC(C)O1 (stereo unspecified),-3,-9,0,-2,-20
Cc1c(C=O)c2ccccc2n1CC(=O)NC(C)c1ccccc1 (stereo unspecified),1,-4,43*,-2,18
O=[N+]([O-])c1ccc(-c2cnc[nH]2)cc1,-2,nt,0,0,nt
CC1CCC2(CC1)NC(=O)N(CC(=O)Nc1sc3c(c1C(N)=O)CCC3)C2=O (stereo unspecified),7,0,0,42*,7
